# Results taken from PubChem BioAssay (Tox21).
# Where “and” joins values, the source holds several entries; their conditions need not be identical. Identical values can stand only once. Results filed as inconclusive are left out. Entries that show only a call come without a potency. The source holds several records for some structures; these can differ, active in one and inactive in another. Calls of active or inactive are those of the source. Unless noted, calls follow the shape of the dose curve; as a rule, active = well fitted curve in the direction sought with a large enough effect in the repeat runs; inconclusive = weak or mixed curves; inactive = no such curve, though single readings can be large; an effect the other way counts as inactive or inconclusive.
# Legend:
# [1] = target: Acetylcholinesterase (Homo sapiens) (UniProt P22303); assay: Acetylcholinesterase (AChE) small molecule antagonists: enzyme-based qHTS assay (AID 1347397; calls by dose curve; also: nearly all actives have a fitted effect of over 55% in size); details: Potency: AChE enzyme activity inhibition
# Chain of Acetylcholinesterase (Homo sapiens) (P22303 whole entry, looked up): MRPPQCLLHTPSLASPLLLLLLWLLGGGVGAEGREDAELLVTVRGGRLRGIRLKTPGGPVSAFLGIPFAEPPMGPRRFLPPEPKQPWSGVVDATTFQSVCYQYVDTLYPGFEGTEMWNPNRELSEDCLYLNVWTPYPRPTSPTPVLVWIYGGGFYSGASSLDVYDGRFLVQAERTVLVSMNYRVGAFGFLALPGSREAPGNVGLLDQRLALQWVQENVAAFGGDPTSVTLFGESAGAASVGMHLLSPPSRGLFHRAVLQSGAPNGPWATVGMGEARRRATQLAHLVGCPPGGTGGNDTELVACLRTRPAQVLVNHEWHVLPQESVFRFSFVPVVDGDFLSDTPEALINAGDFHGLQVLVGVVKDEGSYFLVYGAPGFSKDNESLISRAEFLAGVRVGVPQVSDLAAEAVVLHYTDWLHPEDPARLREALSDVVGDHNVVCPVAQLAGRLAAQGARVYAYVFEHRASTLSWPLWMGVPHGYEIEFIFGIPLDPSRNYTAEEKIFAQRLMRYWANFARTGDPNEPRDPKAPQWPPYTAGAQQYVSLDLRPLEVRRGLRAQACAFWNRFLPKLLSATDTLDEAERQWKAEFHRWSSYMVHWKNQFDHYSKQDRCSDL
# Summary of the method: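 Compound or DMSO vehicle was pin-transferred onto recombinant human AChE (50 mU/mL as dispensed) and left 30 min at room temperature. Acetylthiocholine with DTNB then started the reaction, read colorimetrically 10 min later.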
# [2] = target: Acetylcholinesterase (Homo sapiens) (UniProt P22303); assay: Acetylcholinesterase (AChE) small molecule antagonists: fluorescence cell-based qHTS assay (AID 1347398; calls by dose curve; also: nearly all actives have a fitted effect of over 50% in size); details: Potency: AChE activity
# Summary of the method: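 Using neuroblastoma SH-SY5Y cells as the enzyme source, test chemicals are preincubated 30 min at 37 C; AChE-driven acetylthiocholine cleavage is then quantified by thiocholine-dependent Thiolite Green fluorescence after 40 min at room temperature.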
# [3] = target: Acetylcholinesterase (Homo sapiens) (UniProt P22303); assay: Acetylcholinesterase (AChE) small molecule antagonists: enzyme-based qHTS assay with human liver microsomes (AID 1347399; calls by dose curve; also: nearly all actives have a fitted effect of over 60% in size); details: Potency: qHTS inhibition
# Summary of the method: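 Recombinant human AChE (50 mU/mL in the enzyme mix) and human liver microsomes (0.25 mg/mL final) were preincubated with compound and NADPH (0.25 mg/mL final) for 30 min at 37 C. Acetylthiocholine/DTNB was then added; thiocholine was read colorimetrically after 10 min at room temperature.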
# [4] = target: Cytochrome P450 2C19 (Homo sapiens) (UniProt P33261); assay: Cytochrome P450 Family 2 Subfamily C Member 19 (CYP2C19) small molecule antagonists: luciferase reporter qHTS assay (AID 1671197); also: nearly all actives have a fitted effect of over 65% in size; also: potency is read from the fitted curve at half-maximal effect
# Chain of Cytochrome P450 2C19 (Homo sapiens) (P33261 whole entry, looked up): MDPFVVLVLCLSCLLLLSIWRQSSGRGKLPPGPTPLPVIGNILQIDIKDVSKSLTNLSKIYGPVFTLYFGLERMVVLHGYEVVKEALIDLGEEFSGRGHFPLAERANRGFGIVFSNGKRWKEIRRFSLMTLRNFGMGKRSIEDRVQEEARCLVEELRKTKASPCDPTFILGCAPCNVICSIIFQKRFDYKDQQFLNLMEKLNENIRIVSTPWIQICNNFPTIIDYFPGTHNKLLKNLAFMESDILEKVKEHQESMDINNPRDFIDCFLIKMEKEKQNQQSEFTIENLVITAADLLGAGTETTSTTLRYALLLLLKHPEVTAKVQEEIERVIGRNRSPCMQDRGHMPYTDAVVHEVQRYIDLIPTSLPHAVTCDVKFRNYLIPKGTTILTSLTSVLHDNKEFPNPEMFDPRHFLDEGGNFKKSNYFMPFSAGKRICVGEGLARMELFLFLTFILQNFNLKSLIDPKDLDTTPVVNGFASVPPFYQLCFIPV
# Summary of the method: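 Quantitative high-throughput screen of the Tox21 library using CYP2C19 with proluciferin substrate. Reaction: NADPH regeneration, 37C, 1 h, after 10 min compound preincubation at room temperature. Readout: luminescence.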
# [5] = target: Cytochrome P450 1A2 (Homo sapiens) (UniProt P05177); assay: Cytochrome P450 Family 1 Subfamily A Member 2 (CYP1A2) small molecule antagonists: luciferase reporter qHTS assay (AID 1671199); also: nearly all actives have a fitted effect of over 50% in size; also: potency is read from the fitted curve at half-maximal effect
# Chain of Cytochrome P450 1A2 (Homo sapiens) (P05177 whole entry, looked up): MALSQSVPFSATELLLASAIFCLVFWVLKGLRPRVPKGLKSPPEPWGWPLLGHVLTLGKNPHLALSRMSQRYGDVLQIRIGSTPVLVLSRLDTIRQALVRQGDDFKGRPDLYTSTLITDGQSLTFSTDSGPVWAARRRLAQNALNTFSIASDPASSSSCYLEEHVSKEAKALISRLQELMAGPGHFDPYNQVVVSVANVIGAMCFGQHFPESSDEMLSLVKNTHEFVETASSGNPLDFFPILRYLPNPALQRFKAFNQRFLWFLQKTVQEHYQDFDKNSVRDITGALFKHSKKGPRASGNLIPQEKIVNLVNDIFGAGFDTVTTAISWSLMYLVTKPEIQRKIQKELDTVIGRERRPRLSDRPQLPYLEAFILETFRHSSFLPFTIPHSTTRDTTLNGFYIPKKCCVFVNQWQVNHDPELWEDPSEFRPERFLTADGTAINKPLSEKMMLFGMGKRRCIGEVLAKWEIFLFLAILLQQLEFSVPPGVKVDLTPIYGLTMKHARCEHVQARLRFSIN
# Summary of the method: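 Room-temperature CYP1A2 reaction with proluciferin substrate: compounds added from DMSO, 10 min preincubation, NADPH regeneration for 1 h. Luciferin detection reagent then added; luminescence recorded as RLU.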
# [6] = target: Voltage-gated inwardly rectifying potassium channel KCNH2 (Homo sapiens) (UniProt Q12809); assay: Human Ether-a-go-go-Related Gene (hERG) channel small molecule antagonists: fluorescence cell-based qHTS assay (AID 1671200); also: nearly all actives have a fitted effect of over 50% in size; also: potency is read from the fitted curve at half-maximal effect
# Chain of Voltage-gated inwardly rectifying potassium channel KCNH2 (Homo sapiens) (Q12809 whole entry, looked up): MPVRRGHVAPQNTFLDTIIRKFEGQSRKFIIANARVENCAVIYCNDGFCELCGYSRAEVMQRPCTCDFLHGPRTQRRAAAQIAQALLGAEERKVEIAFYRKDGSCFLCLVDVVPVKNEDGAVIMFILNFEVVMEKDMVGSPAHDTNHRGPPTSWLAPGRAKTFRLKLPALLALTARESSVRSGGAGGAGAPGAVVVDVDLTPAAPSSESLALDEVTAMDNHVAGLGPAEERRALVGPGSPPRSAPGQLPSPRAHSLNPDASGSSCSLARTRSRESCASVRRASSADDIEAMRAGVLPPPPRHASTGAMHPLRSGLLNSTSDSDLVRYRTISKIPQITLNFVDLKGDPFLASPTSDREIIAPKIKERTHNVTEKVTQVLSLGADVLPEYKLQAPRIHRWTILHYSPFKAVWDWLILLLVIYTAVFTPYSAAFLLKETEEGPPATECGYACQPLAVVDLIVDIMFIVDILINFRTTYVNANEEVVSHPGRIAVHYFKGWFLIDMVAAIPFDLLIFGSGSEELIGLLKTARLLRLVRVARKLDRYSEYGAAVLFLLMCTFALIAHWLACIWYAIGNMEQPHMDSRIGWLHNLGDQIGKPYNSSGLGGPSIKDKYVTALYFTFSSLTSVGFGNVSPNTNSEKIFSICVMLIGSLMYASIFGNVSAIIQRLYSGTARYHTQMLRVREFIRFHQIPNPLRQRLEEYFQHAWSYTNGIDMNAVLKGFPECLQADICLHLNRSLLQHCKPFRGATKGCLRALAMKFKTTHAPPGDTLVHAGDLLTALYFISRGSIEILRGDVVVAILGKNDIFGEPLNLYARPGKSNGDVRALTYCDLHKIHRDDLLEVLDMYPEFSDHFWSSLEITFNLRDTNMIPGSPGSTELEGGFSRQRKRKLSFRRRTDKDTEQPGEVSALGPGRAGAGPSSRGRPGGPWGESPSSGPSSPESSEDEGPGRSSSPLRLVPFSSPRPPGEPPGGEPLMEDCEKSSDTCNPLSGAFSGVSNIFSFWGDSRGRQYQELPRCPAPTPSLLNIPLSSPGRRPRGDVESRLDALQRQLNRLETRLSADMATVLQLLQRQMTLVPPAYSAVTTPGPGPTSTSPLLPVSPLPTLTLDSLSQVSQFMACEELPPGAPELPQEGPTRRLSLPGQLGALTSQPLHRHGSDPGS
# Summary of the method: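 Cell line hERG-U2OS; dye FluxOR II, 1 h RT dark; Tl+ stimulus; ex 480/em 540 nm, read each second for 2 min.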
# [7] = target: Cytochrome P450 2C9 (Homo sapiens) (UniProt P11712); assay: Cytochrome P450 Family 2 Subfamily C Member 9 (CYP2C9) small molecule antagonists: luciferase reporter qHTS assay (AID 1671198); also: nearly all actives have a fitted effect of over 50% in size; also: potency is read from the fitted curve at half-maximal effect
# Chain of Cytochrome P450 2C9 (Homo sapiens) (P11712 whole entry, looked up): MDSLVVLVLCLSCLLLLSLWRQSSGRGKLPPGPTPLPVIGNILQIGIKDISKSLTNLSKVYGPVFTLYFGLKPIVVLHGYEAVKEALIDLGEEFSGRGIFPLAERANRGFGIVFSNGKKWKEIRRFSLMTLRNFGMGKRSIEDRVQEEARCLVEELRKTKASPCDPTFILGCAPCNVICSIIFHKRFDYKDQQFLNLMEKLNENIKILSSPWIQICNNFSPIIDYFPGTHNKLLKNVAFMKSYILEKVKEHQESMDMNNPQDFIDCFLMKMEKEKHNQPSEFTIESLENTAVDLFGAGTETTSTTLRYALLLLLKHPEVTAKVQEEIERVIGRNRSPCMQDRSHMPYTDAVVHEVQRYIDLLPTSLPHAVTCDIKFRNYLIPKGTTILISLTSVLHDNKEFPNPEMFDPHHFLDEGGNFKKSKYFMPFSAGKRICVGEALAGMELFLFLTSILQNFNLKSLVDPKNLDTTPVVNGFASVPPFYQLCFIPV
# Summary of the method: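 CYP2C9 activity was measured with a P450-Glo proluciferin substrate. Enzyme–substrate mix was held with compound for 10 min at room temperature, then NADPH regeneration solution was added for 1 h at 37C. Luciferin product was read as luminescence.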
# [8] = target: Cytochrome P450 3A4 (Homo sapiens) (UniProt P08684); assay: Cytochrome P450 Family 3 Subfamily A Member 4 (CYP3A4) small molecule antagonists: luciferase reporter qHTS assay (AID 1671201); also: nearly all actives have a fitted effect of over 50% in size; also: potency is read from the fitted curve at half-maximal effect
# Chain of Cytochrome P450 3A4 (Homo sapiens) (P08684 whole entry, looked up): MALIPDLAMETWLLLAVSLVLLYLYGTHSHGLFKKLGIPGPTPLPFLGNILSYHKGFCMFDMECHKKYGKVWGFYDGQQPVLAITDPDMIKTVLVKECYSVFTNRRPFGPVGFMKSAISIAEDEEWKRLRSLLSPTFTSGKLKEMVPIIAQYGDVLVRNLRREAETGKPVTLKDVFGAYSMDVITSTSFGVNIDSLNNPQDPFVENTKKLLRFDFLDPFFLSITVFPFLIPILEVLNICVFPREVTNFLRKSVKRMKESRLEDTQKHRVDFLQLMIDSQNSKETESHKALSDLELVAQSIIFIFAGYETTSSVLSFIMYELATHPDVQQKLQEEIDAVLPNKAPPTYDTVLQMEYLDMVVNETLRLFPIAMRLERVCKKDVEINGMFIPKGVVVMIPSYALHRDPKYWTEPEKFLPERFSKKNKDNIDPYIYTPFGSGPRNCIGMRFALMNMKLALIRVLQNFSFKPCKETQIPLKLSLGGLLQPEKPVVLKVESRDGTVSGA
# Summary of the method: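 Room-temperature assay throughout: 10 min compound–enzyme/substrate preincubation, 1 h reaction after NADPH regeneration solution, 20 min detection. Luciferin formed from proluciferin substrate is quantified by luminescence.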
# [9] = target: Cytochrome P450 2D6 (Homo sapiens) (UniProt P10635); assay: Cytochrome P450 Family 2 Subfamily D Member 6 (CYP2D6) small molecule antagonists: luciferase reporter qHTS assay (AID 1671196); also: nearly all actives have a fitted effect of over 50% in size; also: potency is read from the fitted curve at half-maximal effect
# Chain of Cytochrome P450 2D6 (Homo sapiens) (P10635 whole entry, looked up): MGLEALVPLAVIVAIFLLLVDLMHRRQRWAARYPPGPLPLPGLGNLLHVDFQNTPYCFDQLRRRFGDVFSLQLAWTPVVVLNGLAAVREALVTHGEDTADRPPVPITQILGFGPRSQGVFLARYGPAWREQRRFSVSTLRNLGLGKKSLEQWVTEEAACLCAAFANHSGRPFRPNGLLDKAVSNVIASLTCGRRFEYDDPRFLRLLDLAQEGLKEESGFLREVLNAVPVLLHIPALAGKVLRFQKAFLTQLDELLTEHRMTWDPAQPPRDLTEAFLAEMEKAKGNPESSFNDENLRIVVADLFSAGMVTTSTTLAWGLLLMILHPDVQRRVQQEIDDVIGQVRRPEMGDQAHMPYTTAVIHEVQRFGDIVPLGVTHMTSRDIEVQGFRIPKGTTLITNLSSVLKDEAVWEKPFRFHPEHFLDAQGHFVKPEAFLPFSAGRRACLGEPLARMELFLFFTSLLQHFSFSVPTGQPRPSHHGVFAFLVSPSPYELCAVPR
# Summary of the method: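 Room-temperature luminescent CYP2D6 activity assay: compound preincubated 10 min with enzyme–substrate mix, NADPH-initiated reaction 1 h, detection reagent 20 min before reading.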
Compound,Potency [1],Potency [2],Potency [3],Potency [4],Potency [5],Potency [6],Potency [7],Potency [8],Potency [9]
OCCCBr,inactive,inactive,inactive,3.99 µM (active),61.8 µM (active),inactive,–,–,–
O=[N+]([O-])c1ccccc1CCl,–,inactive,inactive,–,–,inactive,inactive,inactive,–
Clc1cccc(SC2CCNCC2)n1,–,inactive,inactive,–,–,inactive,–,–,–
IC(I)=C(I)I,–,inactive,inactive,7.1 µM (active),10 µM (active),inactive,3.56 µM (active),inactive,inactive
CCCC(=O)Cl,–,inactive,inactive,–,–,inactive,inactive,inactive,inactive
CCC(Br)(CC)C(=O)NC(N)=O,–,inactive,inactive,inactive,inactive,inactive,inactive,inactive,–
CCn1cc[n+](C)c1,–,–,–,inactive and 40.3 µM (active) and 79.5 µM (active),35.5 µM (active) and inactive and 39 µM (active),inactive and 24.8 µM (active),inactive and 32 µM (active),inactive,inactive and 507 nM (active) and 34.7 µM (active)
c1ccc(C2CC2)c(OCC2=NCCN2)c1,–,inactive,inactive,inactive,–,inactive,inactive,inactive,4.36 µM (active)
COCCOCCO,inactive,inactive,inactive,–,–,inactive,–,–,–
C#CCOC(C(=O)OCCN(C)C)(c1ccccc1)c1ccccc1,–,–,–,1.95 µM (active),inactive,–,2.19 µM (active),–,3.47 µM (active)
CCCCc1c(C)nc(NCC)nc1OS(=O)(=O)N(C)C,inactive,–,inactive,–,12.6 µM (active),–,31.7 µM (active),12.6 µM (active),–
CCOP(=O)(OCC)Oc1ccc([N+](=O)[O-])cc1,–,–,–,1.61 µM (active) and 1.78 µM (active),32.1 µM (active) and 31.7 µM (active),inactive,64 µM (active),inactive,1.61 µM (active) and 1.59 µM (active)
CC(Cl)Cl,–,inactive,inactive,–,–,inactive,inactive,inactive,inactive
CCOP(=O)(OCC)O/C(=C/Cl)c1ccc(Cl)cc1Cl,–,–,–,1.12 µM (active),6.33 µM (active),inactive,28.3 µM (active),inactive,39.9 µM (active)
O=C(N[C@H](c1ccccc1)[C@@H]1CN2CCC1CC2)c1c(Cl)ccc(C(F)(F)F)c1Cl,–,–,–,–,inactive,39.5 µM (active),–,–,2.56 µM (active)
COC(C)(C)CCC[C@H](C)C/C=C/C(C)=C/C(=O)OC(C)C,–,inactive,inactive,17.8 µM (active),35.6 µM (active),inactive,22.4 µM (active),20 µM (active),–
NNC(=O)c1cccnc1,inactive,inactive,inactive,71.3 µM (active),12.7 µM (active),inactive,–,2.53 µM (active),–
CC(C)(CCl)C(=O)Cl,–,inactive,inactive,inactive,inactive,inactive,inactive,inactive,–
C=CC(=O)OC,–,–,–,–,–,inactive,–,–,–
CCOC(=O)C(Cl)C(C)=O (stereo not given),inactive,–,inactive,–,inactive,inactive,inactive,inactive,inactive
O=S1OC[C@@H]2[C@H](CO1)[C@]1(Cl)C(Cl)=C(Cl)[C@@]2(Cl)C1(Cl)Cl (stereo not given in full),–,–,–,7.96 µM (active),35.6 µM (active),–,39.9 µM (active),inactive,–
